Compounds with a hit are over-represented: about 1.9% of the library has one in this group of screens.
ClpP mod – qHTS Assay for Activators of ClpP. ATP-dependent Clp protease proteolytic subunit (Bacillus subtilis (strain 168)), P80244. purified B. subtilis ClpP, FRET peptide cleavage, 20 min. Potency, µM (series often up to 57.5 µM). actives 1.9% (n = 340,000). AID 651965, 2013; active means well fitted falling curve with a large enough effect; inconclusive means small, poorly fitted or top-dose-only effect; inactive means no such curve, though single readings can be large or run the other way; further: the source files actives as falling curves though it sought activators and does not explain the sign; nearly all actives have a fitted effect of over 65% in size
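Purified B. subtilis ClpP, 10 microg/mL final in Tris/HCl pH8 with KCl, BSA, glycerol and Tween-20, cleaved an Abz/nitrotyrosine-quenched decapeptide. Fluorescence (ex 320, em 430) was read at 0 and 20 min at room temperature. Delta was normalized to 5.8 microM ADEP and DMSO/no-enzyme controls.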
Integrin act MD – activators of alpha7 integrin expression for muscular dystrophy. AID 624291. actives 0.064% (n = 350,000). Potency, µM (doses to about 38.3 µM), most hits filed as activators. alpha7betagal myoblasts, beta-gal FDG fluorescence, 48 h; further: nearly all actives have a fitted effect of over 60% in size
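alpha7betagal+/- myoblasts (passage 13, 250/well) treated 48 h at 37C with compounds at 1:260 dilution of DMSO stock. Lysed, then beta-galactosidase activity read as FDG fluorescence (ex 480/em 540) after 30 min, with pre-read for autofluorescence.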
Pin1 inhibitor – blocks the human prolyl isomerase Pin1 | Q13526 | actives 0.009% (n = 390,000) | AID 504891 | Potency, µM (series often up to 115 µM), most hits filed as inhibitors | Pin1 FP peptide displacement, HiFluor488, 10 min; active means well fitted inhibition curve with a large enough effect in the polarisation, with a control signal flat, not every such curve was filed as active; inconclusive means small, poorly fitted or top-dose-only effect, or effect the other way, or a change in a side signal; inactive means no such curve, though single readings can be large or run the other way; the % refers to the polarisation
PKM2 activator – activators of human pyruvate kinase M2 | Potency, µM (doses to about 57.5 µM), usual class: activators | actives 0.34% (n = 260,000) | P14618 | AID 1631 | purified PKM2, Kinase-Glo ATP luminescence, activation; response scale: 0% is enzyme alone, no compound; further: nearly all actives have a fitted effect of over 55% in size
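Purified hPK-M2 (>95%) run at intermediate activity with 0.1 mM ADP and 0.5 mM PEP in 50 mM imidazole pH 7.2, KCl, MgCl2; 1 h room temperature. ATP formed read by Kinase-Glo luminescence; normalized to uninhibited and no-enzyme controls.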
IL-2 act – activates IL-2 in a cell-based reporter assay. IL-2 activation reporter assay, cell-based qHTS; stimulated with anti-CD3/CD4/CD28 beads; in transgenic mouse T cells. activation, % (series mostly up to about 46 µM). actives 0.065% (n = 360,000); in the data active means activation above about 50%; inconclusive means mostly about 30% to 49%
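EGFP and DsRed fluorescence is measured by plate cytometry in unstimulated transgenic mouse T cells exposed to compound for 60 minutes, then stimulated 18 hours at 37 degrees C with anti-CD3/anti-CD4 beads plus anti-CD28.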
USP2a block – blocks human ubiquitin-specific protease USP2a; O75604; USP2 core, Ub-CHOP2 coupled fluorogenic reporter, 485/531; Potency, µM (series often up to 38.3 µM), usual class: inhibitors; actives 0.01% (n = 330,000); AID 463254
Target sequence (O75604 whole entry, looked up): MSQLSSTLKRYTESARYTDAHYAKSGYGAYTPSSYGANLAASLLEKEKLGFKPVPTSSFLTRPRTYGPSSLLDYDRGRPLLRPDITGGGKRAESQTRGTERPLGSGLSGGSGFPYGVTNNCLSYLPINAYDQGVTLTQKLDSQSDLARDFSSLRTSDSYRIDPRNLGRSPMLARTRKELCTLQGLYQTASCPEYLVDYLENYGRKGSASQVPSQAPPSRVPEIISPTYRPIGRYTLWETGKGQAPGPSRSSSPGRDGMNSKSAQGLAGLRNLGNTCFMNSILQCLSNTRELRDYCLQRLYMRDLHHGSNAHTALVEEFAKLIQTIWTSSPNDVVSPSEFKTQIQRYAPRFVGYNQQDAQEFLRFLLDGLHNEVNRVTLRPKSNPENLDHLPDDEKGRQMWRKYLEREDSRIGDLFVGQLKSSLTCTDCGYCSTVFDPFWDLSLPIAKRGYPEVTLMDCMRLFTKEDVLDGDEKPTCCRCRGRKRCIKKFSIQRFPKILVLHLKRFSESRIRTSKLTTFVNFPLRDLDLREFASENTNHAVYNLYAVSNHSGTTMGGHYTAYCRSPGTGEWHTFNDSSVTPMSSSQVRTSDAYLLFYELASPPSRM
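USP2 core (10nM final) preincubated 30min RT with compound in 20mM Tris-HCl pH 8.0, 2mM CaCl2, 2mM beta-mercaptoethanol, 0.05% CHAPS; 25nM Ub-CHOP2 plus 25nM reporter substrate added, fluorescence (Ex485/Em531) read after 60min.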
Each line names hits and unclear results; the compound was inactive in the other large screens. Unless noted, the call rests on the fitted dose curve; in most records, active means well fitted curve in the direction sought with a large enough effect; inconclusive means small, poorly fitted or top-dose-only effect, or another doubt; inactive means no such curve, though single readings can be large; an effect the other way counts as inactive or inconclusive.

CC1=NN(c2ccccc2)C(=O)C1/C=C1\C(=O)NC(=O)N(c2cc(C)cc(C)c2)C1=O (centres undefined)	ClpP mod 25µM
S=C(NCCc1ccccc1)N1Cc2cc(N3CCCCC3)ccc2-n2nncc2C1	ClpP mod 32µM (no result: Integrin act MD, Pin1 inhibitor, PKM2 activator, USP2a block)
CN(C)c1ccc(N=Cc2c(O)n(CCC3=CCCCC3)c(=O)[nH]c2=O)cc1	Pin1 inhibitor inconclusive, IL-2 act 206
NCC(=O)c1cccc([N+](=O)[O-])c1	none (no result: Integrin act MD, Pin1 inhibitor, PKM2 activator, IL-2 act, USP2a block)
Cc1ccc(-c2cc(-c3ccc(C)cc3)[n+](C)o2)cc1	ClpP mod 14µM
CCCN1[C@H](C(=O)OC)C[C@@H]2CC[C@@H](O)C[C@@H]21	none (no result: ClpP mod, Integrin act MD, Pin1 inhibitor, IL-2 act, USP2a block)
Cc1ccc(NC(=O)NCc2ccc3c(c2)CCN3C(=O)c2ccccc2)c(Cl)c1	Pin1 inhibitor inconclusive (no result: Integrin act MD, PKM2 activator, IL-2 act, USP2a block)
CCOc1ccccc1NC(=O)c1sc2nc3c(cc2c1N)CN(Cc1ccccc1)CC3	Pin1 inhibitor inconclusive (no result: Integrin act MD, PKM2 activator, IL-2 act, USP2a block)
CCCCn1c(N)c(C(=O)NCCN2CCOCC2)c2nc3ccccc3nc21	ClpP mod 11µM, Pin1 inhibitor inconclusive
Cc1ccc2cc3cc(C(=O)N4CCC5(CC4)OCCO5)oc3nc2c1	ClpP mod 14µM
CC1(C)N([O])C(c2ccc(C(=O)O)cc2)=[N+]([O-])C1(C)C	none (no result: Integrin act MD, Pin1 inhibitor, PKM2 activator, IL-2 act, USP2a block)
COc1ccc(CCNC(=O)c2c(N)n(CCN3CCOCC3)c3nc4ccccc4nc23)cc1	none
COCCNC(=O)c1c(N)n(Cc2ccco2)c2nc3ccccc3nc12	ClpP mod inconclusive
CCC(C)NC(=O)c1c(N)n(CC2CCCO2)c2nc3ccccc3nc12 (centres undefined)	ClpP mod 35µM
Cc1cc(C)c(C(=O)N2CCC3(CC2)OCCO3)c(C)c1	none
S=c1[nH]nc(-c2ccco2)n1Cc1ccccc1	ClpP mod 28µM
O=C(CN1CCOCC1)c1ccc2ccccc2c1	none (no result: Integrin act MD, Pin1 inhibitor, PKM2 activator, IL-2 act, USP2a block)
CC(=O)c1cccc(NC(=O)CSc2ncc3c(n2)-c2cc(Cl)ccc2N(Cc2ccccc2)S3(=O)=O)c1	none (no result: Integrin act MD, PKM2 activator, IL-2 act, USP2a block)
Nc1c(C(=O)NCCN2CCOCC2)c2nc3ccccc3nc2n1Cc1ccccc1	none (no result: ClpP mod)
O=c1c2ccccc2nc(-c2ccco2)n1-c1ccc(Br)cc1	none
CCCn1cc(S(=O)(=O)c2ccc(OC)cc2)c(=O)c2cc(F)c(N3CCCCCC3)cc21	ClpP mod inconclusive (no result: Integrin act MD, PKM2 activator, IL-2 act, USP2a block)
Nc1c(C(=O)NCCN2CCOCC2)c2nc3ccccc3nc2n1Cc1ccco1	ClpP mod 16µM
S=c1[nH]nc(-c2cccs2)n1C1CCCCC1	ClpP mod 32µM
Cc1cc(C)cc(N2C(=O)NC(=O)/C(=C\C=C\c3ccco3)C2=O)c1	ClpP mod 16µM, Pin1 inhibitor inconclusive
Cc1ccc(C)c(N2CCN(C(=O)C3CCN(Cc4nc(-c5cccc(Cl)c5)oc4C)CC3)CC2)c1	ClpP mod inconclusive (no result: Integrin act MD, PKM2 activator, IL-2 act, USP2a block)
CN1CCN(C(=O)COc2ccc(-c3nc4ccccc4s3)cc2)CC1	ClpP mod 25µM
C=CCNC(=O)c1c(N)n(Cc2ccco2)c2nc3ccccc3nc12	ClpP mod 16µM, Pin1 inhibitor inconclusive
CCCCn1c(NS(=O)(=O)c2ccccc2)c(C(=O)OCC)c2nc3ccccc3nc21	ClpP mod 28µM, Pin1 inhibitor inconclusive
CN1CCN(C(=O)COc2ccc3ccccc3c2)CC1	none (no result: ClpP mod, PKM2 activator)
O=C(CCl)c1ccc(O)c(O)c1	none (no result: Integrin act MD, Pin1 inhibitor, PKM2 activator, IL-2 act, USP2a block)
Cc1cccn2c(=O)c(/C=C(\C#N)c3nc4ccccc4s3)c(Oc3ccc(F)cc3)nc12	Pin1 inhibitor inconclusive (no result: Integrin act MD, PKM2 activator, IL-2 act, USP2a block)
NC(Cc1ccc(O)cc1)C(=O)NN=Cc1ccc(N(CCCl)CCCl)cc1 (centres undefined)	ClpP mod 28µM (no result: PKM2 activator, USP2a block)
CC1=NN(c2ccccc2)C(=O)C1/C=C1/C(=O)NC(=O)N(c2cc(C)cc(C)c2)C1=O (centres undefined)	none
COC(=O)C1(C)C=C2C(=C(C)C(=O)C2C)CN1 (centres undefined)	none (no result: ClpP mod, Integrin act MD, Pin1 inhibitor, IL-2 act, USP2a block)
